The text below walks through data of ChEMBL document CHEMBL3988442, “University of Dundee, Small-Polar-MMV Screening Library” (2021).

Holding throughout (parameters): scale not given: direction of the effect not stated beside the values
Assay [1] has as its target Protein translocase subunit SecA (Escherichia coli (strain K12)) (UniProt P10408). In words: Assay to Identify E. coli SecA ATPase Inhibitors. The class given is functional. As to conditions: 30 µM.
The target in assay [2] is T1, Ubiquitin-activating enzyme e1, putative (Leishmania donovani (strain BPK282A1)) (UniProt E9BSI1).
T1 sequence (whole entry): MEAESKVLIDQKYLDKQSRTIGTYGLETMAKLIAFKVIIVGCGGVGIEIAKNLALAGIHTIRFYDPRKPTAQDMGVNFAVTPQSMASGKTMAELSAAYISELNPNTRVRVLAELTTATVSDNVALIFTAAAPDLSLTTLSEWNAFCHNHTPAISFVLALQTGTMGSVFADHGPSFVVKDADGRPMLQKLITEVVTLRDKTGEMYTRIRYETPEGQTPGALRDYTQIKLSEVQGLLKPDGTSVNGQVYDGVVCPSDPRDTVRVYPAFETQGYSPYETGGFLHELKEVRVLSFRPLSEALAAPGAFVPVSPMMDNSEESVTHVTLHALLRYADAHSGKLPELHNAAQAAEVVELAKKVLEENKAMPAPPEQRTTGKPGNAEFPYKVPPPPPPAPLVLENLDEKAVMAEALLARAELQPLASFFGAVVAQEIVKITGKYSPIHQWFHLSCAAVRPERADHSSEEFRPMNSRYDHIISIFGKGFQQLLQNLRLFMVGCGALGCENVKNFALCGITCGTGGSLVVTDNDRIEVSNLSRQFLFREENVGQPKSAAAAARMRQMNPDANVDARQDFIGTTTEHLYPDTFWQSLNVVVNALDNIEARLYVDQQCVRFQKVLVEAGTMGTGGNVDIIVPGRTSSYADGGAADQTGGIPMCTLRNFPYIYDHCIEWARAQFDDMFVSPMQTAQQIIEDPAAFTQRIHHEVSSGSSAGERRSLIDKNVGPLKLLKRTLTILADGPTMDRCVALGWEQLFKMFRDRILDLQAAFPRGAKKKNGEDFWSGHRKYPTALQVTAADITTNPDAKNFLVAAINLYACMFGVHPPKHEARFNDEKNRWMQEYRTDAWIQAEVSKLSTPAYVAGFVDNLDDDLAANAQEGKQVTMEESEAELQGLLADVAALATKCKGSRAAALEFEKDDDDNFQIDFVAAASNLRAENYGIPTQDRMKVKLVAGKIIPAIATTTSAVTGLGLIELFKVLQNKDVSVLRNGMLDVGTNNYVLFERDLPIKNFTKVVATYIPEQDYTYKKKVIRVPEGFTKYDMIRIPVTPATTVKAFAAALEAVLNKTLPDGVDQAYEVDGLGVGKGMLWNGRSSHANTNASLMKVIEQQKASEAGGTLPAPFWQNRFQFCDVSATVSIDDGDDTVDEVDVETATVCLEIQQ
Nature of the assay: Leishmania donovani Ubiquitin Activating Enzyme (LdE1). The class given is functional. Conditions: 30 µM.

In assay [3] the target is AMP-activated protein kinase, AMPK (Homo sapiens) (UniProt P54646+O43741+P54619+Q9UGJ0+Q9Y478+Q13131+Q9UGI9). Nature of the assay: AMP-dependent Kinase enzyme assay. An in vitro enzyme assay that detects ADP turnover that is directly proportional to AMPK activity. This uses naive AMPK that is activated during the assay with MK-8722. The class given is functional. As to conditions: 30 µM.

The target of assay [4] is Sialic acid-binding Ig-like lectin 9 (Homo sapiens) (UniProt Q9Y336). Nature of the assay: Hs-Siglec9 ALPHAscreen SOP 20170721. Conditions: 10 µM. In general terms: Bead proximity is the source of the signal in Alpha formats.
In a further assay the test system is Trypanosoma cruzi. In words: Trypanosoma cruzi phosphomannomutase and mannose-1-phosphate guanylyltransferase assay. The class given is functional. Conditions: 10 µM.
Assay [5] has as its target T2, Arginase-2, mitochondrial (Homo sapiens) (UniProt P78540).
T2 sequence (whole entry): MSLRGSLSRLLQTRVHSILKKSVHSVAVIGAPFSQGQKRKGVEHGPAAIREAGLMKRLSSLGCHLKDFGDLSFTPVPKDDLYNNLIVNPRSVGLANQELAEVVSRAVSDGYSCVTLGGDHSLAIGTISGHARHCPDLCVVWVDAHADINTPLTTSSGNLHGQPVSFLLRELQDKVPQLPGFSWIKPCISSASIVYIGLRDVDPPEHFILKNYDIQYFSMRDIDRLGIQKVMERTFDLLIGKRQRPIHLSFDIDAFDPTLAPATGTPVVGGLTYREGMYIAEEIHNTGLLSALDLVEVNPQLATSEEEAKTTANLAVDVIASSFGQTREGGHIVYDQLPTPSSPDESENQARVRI
In words: in vitro enzyme assay to detect the production of urea directly proportional to the activity of Arginase II. Note: in the data most compounds retested in dose-response had high values. It counts as functional. As to conditions: 33.3 µM.

Assay [6] has as its target T3, Proteasome subunit beta (Trypanosoma cruzi) (UniProt O96673).
T3 sequence (whole entry): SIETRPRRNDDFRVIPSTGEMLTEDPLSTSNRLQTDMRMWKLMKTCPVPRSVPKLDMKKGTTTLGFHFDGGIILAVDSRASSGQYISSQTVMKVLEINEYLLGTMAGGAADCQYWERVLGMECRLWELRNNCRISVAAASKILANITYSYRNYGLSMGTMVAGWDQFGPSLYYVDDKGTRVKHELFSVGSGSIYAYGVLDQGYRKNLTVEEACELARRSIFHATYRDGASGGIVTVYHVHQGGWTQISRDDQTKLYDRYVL
In words: Trypanosoma cruzi proteasome chymotrypsin-like activity (TcProtChymo) assay. Note: in the data most compounds retested in dose-response had high values. The class given is functional. Conditions: 9.37 µM.

The species entered for the next assay is Homo sapiens. Nature of the assay: To identify inhibition of the IFN signalling (Jak-Stat) pathway via expression of an eGFP reporter gene under the control of an IFN-stimulated response element (ISRE) containing MxA promoter. The class given is functional. Conditions: 30 µM.
Assay [7] has as its target T4, Tyrosyl-tRNA synthetase, putative (Trypanosoma cruzi (strain CL Brener)) (UniProt Q4DSP6).
T4 sequence (whole entry): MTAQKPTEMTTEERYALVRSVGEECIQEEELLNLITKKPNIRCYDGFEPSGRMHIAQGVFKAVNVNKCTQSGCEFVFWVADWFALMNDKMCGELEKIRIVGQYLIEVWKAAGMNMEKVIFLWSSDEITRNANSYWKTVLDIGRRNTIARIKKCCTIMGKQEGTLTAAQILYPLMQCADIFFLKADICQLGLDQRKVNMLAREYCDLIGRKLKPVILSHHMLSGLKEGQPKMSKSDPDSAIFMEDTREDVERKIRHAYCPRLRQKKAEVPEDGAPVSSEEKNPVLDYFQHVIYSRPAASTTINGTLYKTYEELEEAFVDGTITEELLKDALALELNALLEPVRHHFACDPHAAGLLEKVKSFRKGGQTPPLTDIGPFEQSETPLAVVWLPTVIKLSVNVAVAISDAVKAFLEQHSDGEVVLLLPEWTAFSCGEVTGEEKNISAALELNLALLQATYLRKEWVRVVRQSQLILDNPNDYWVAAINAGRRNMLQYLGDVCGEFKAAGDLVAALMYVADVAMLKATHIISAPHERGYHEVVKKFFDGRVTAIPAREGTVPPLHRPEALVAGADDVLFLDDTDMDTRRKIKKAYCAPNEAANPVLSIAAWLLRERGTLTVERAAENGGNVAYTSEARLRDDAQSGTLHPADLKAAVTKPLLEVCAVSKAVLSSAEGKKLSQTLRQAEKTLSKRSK
In words: Trypanosoma cruzi tyrosyl tRNA synthetase (TcYRS) _High Tyrosine SOP. Note: in the data most compounds retested in dose-response had high values. The class given is functional. Conditions: 30 µM.

In assay [8] the target is T4, Tyrosyl-tRNA synthetase, putative (Trypanosoma cruzi (strain CL Brener)). Nature of the assay: Trypanosoma cruzi tyrosyl tRNA synthetase (TcYRS) SOP. As to conditions: 30 µM. It counts as functional.
The target of assay [9] is Chromo domain-containing protein 1 (Saccharomyces cerevisiae (strain ATCC 204508 / S288c) (Baker's yeast)) (UniProt P32657). Nature of the assay: ScCHD-1 Enzyme Inhibition Assay. Note: in the data most compounds retested in dose-response had high values. The class given is functional. As to conditions: 30 µM.

For some of these results: Entries with a potency or affinity are not part of this list.

Protein translocase subunit SecA (Escherichia coli (strain K12)), sequence (P10408 whole entry): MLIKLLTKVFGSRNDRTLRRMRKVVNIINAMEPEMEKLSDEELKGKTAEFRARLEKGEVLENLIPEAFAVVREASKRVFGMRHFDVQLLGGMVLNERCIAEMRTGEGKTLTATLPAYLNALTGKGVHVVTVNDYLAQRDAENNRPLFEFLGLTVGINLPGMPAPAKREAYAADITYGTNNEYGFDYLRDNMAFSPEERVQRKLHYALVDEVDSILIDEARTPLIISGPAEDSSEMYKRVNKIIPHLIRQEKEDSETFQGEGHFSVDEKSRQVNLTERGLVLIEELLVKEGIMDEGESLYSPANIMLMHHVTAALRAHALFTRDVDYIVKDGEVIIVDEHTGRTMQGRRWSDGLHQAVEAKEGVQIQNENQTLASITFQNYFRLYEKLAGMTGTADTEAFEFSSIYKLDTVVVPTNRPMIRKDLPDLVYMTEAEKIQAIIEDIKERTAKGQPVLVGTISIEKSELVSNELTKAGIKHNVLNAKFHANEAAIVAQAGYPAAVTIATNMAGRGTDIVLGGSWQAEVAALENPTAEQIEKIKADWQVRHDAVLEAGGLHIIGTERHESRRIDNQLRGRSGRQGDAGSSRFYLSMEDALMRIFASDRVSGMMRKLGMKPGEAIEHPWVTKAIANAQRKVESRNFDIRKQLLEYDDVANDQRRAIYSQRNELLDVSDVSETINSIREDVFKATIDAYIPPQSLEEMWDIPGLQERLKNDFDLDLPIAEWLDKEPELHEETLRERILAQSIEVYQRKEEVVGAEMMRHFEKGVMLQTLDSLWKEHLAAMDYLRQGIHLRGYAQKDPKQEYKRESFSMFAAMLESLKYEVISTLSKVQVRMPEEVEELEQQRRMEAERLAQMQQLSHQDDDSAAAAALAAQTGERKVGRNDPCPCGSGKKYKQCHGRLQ
Sialic acid-binding Ig-like lectin 9 (Homo sapiens), sequence (Q9Y336 whole entry): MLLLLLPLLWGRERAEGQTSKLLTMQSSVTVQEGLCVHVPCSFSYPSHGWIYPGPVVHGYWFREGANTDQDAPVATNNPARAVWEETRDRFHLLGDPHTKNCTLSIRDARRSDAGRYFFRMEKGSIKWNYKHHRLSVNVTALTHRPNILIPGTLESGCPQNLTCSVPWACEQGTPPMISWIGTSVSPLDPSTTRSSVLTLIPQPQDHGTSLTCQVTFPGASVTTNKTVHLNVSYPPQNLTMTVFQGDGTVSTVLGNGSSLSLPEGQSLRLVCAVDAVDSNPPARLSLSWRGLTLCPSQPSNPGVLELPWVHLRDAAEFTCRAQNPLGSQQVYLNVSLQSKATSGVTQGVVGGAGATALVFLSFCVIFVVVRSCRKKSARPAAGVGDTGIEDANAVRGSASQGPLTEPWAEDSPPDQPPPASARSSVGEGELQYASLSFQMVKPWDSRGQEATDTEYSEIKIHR
Chromo domain-containing protein 1 (Saccharomyces cerevisiae (strain ATCC 204508 / S288c) (Baker's yeast)), sequence (P32657 whole entry, the tested form may be a part): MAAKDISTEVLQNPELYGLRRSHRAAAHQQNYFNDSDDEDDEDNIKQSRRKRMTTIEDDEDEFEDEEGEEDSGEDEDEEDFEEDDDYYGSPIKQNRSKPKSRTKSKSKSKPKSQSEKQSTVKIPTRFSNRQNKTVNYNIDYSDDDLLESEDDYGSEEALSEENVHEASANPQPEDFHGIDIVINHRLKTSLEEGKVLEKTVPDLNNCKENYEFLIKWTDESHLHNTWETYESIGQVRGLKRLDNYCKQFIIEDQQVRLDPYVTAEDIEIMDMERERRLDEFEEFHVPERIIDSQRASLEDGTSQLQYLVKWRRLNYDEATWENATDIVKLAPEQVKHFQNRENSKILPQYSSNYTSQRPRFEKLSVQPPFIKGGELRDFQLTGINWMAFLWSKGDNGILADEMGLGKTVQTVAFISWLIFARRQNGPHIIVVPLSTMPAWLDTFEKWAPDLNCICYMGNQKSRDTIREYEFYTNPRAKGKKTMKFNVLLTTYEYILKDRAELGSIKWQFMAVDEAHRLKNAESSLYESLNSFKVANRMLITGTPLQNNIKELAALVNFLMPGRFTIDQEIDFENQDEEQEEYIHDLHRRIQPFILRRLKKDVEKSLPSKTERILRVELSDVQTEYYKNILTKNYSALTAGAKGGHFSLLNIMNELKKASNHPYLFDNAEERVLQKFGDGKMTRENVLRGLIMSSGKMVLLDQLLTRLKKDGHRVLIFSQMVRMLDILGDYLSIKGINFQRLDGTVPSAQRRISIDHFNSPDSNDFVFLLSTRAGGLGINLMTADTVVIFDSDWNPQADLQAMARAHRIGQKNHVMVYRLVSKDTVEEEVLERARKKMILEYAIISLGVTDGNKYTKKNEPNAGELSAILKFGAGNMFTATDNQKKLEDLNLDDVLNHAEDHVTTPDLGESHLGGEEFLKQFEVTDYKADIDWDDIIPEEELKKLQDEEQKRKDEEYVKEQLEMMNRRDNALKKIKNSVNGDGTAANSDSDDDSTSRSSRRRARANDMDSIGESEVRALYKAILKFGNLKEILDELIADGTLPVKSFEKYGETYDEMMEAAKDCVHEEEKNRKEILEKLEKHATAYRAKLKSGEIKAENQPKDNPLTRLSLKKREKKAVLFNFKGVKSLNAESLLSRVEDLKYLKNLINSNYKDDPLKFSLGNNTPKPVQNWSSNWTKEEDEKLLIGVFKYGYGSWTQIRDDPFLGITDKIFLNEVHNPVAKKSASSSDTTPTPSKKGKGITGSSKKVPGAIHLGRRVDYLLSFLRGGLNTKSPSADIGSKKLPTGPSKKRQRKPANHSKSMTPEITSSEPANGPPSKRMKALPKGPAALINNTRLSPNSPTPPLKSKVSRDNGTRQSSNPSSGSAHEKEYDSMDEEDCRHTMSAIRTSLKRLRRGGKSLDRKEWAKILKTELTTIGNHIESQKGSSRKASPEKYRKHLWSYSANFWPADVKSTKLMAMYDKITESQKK

For `CN(C)C(=O)N1CCN(Cc2cnn(C)c2)CC2(CNC(=O)C2)C1` (stereo unspecified), the Percent Effect in assay [1] was -2.48%; in [2] it was 0%; in assay [3], 2.36%; in [4] it was 11.3%; in the assay on Trypanosoma cruzi, -3.03%; in assay [5], -2.87%. The Percent Effect in assay [6] stood at 17%; in the assay filed under Homo sapiens, 3.58%; in assay [7], 4.32%; in assay [8], 2.56%; in assay [9], 3.46%.
Take `COc1ccc(C(=O)N2CCCC(CNS(C)(=O)=O)C2)cc1F` (stereo unspecified): the Percent Effect is -4.66% in [1]; 8.11% in assay [2]; -5.72% in [3]; 6.16% in assay [4]; -3.3% in the assay with Trypanosoma cruzi; 2.4% in assay [5]. In addition, the Percent Effect is 0.18% in assay [6]; 6.39% in the assay filed under Homo sapiens; 5.42% in assay [7]; 16.1% in [8]; -6.29% in assay [9].
Turning to `CN1CCN(C(=O)CC2CCN(CCc3ccccn3)CC2)CC1`, the Percent Effect in assay [1] is -2.81%; in assay [2] it was 5.2%; in [3], 3.53%; in [4], 5.15%; in the assay on Trypanosoma cruzi, 5.58%; in assay [5], 4.84%. Besides, the Percent Effect was 3.48% in assay [6]; 9.07% in the assay filed under Homo sapiens; 6.67% in assay [7]; 18.8% in [8]; -17.3% in assay [9].
For the compound `Cc1nc(C)n(CC2CCCCN2Cc2nnc(C3CC3)o2)n1` (stereo unspecified), the Percent Effect in assay [1] turned out to be 0.312%; in assay [2], 2.6%; in assay [3] it was 3.13%; in assay [4], 1.14%; in the assay with Trypanosoma cruzi, 3.37%; in [5], 0.712%. The Percent Effect is 1.69% in assay [6]; 1.94% in the assay listed under Homo sapiens; 0.971% in [7]; 7.32% in assay [8]; -9.02% in assay [9].
`O=C1CC(c2cccnc2)c2c(c(C(=O)O)cn2-c2ccccc2)N1` (stereo unspecified): the Percent Effect in assay [1] was -3.57%; in assay [2], 6.67%; in assay [3], -32.4%; in assay [4] it was -0.792%; in the assay on Trypanosoma cruzi, -3.14%; in assay [5], 6.16%. Also, the Percent Effect in assay [6] was 14.6%; in the assay listed under Homo sapiens it was 11.4%; in assay [7], 3.17%; in assay [8], 10.3%; in [9], -8.81%.
Consider `O=C(NCC1CC1)[C@H]1C[C@@H]2CN(S(=O)(=O)Cc3ccccc3)C[C@H]1O2`, for which the Percent Effect was -3.04% in assay [1]; 10.7% in [2]; 12.2% in [3]; -8.26% in [4]; -6.5% in the assay on Trypanosoma cruzi; 2.56% in assay [5]. In addition, the Percent Effect in assay [6] is 9.25%; in the assay filed under Homo sapiens, 12.3%; in assay [7], 0%; in assay [8] it was 1.28%; in assay [9], -3.45%.
`COc1c(C2CCCN2Cc2csc(C(C)C)n2)c(C)nn1C` (stereo unspecified): the Percent Effect in assay [1] is -0.655%; in [2] it was 18.2%; in assay [3], -4.6%; in assay [4], -3.17%; with Trypanosoma cruzi, -8.99%; in [5], 4.63%. For the same compound, the Percent Effect in [6] was 17.6%; in the assay listed under Homo sapiens, 37.8%; in assay [7] it was 1.94%; in assay [8], 2.44%; in assay [9], -7.12%.
Take `Cn1c2c(ccc1=O)CC(NS(C)(=O)=O)CC2` (stereo unspecified): the Percent Effect in assay [1] was -7.68%; in assay [2], 5.33%; in [3] it was 5.05%; in [4], -7.17%; in the assay with Trypanosoma cruzi, -1.97%; in [5], -0.233%. Further, the Percent Effect in assay [6] was -1.15%; in the assay filed under Homo sapiens, 20.7%; in assay [7], 2.13%; in assay [8] it was -3.85%; in assay [9], -1.57%.
Take `Cn1cccc1C(=O)N1CCc2ncnc(N3CCCC3)c2CC1`: the Percent Effect in assay [1] is -4.32%; in [2] it was 5.33%; in [3], 8.28%; in assay [4] it was 2.39%; with Trypanosoma cruzi, 4.13%; in assay [5], -4.43%. Also, the Percent Effect in assay [6] was -0.264%; in the assay listed under Homo sapiens, 8.45%; in assay [7], 5.32%; in assay [8], 11.5%; in assay [9] it was -2.07%.
On to `COc1ccc(OC)c(CNCCc2cc(F)cc3c2OCOC3)c1`, for which the Percent Effect in [1] was -5.17%; in [2], -6.94%; in assay [3], -9.7%; in [4], 2.47%; with Trypanosoma cruzi, 4.57%; in assay [5], -3.09%. Moreover, the Percent Effect in assay [6] is 7.19%; in the assay filed under Homo sapiens, 4.72%; in assay [7], 2.1%; in assay [8], 2.56%; in assay [9] it was -2.06%.
As to `Cc1cnn(CC2CN(Cc3nccn3C)CCO2)c1` (stereo unspecified), the Percent Effect in assay [1] was -2.86%; in assay [2], 5.41%; in assay [3], -4.03%; in [4], 2.01%; in the assay with Trypanosoma cruzi, -1.95%; in assay [5], 3.14%. Besides, the Percent Effect was 1.44% in assay [6]; 8.74% in the assay filed under Homo sapiens; 6.93% in assay [7]; 11% in assay [8]; -1.23% in assay [9].
